Screens deposited in PubChem by National Center for Advancing Translational Sciences (NCATS).
VDR inh: vitamin D3 receptor (human) inhibition; P11473; VDR-SRC2-3 peptide fluorescence polarization, 2 h; Potency, µM, hits mostly inhibitors; hit rate 0.93% among 400,000; AID 504847
Target sequence (P11473 whole entry, looked up): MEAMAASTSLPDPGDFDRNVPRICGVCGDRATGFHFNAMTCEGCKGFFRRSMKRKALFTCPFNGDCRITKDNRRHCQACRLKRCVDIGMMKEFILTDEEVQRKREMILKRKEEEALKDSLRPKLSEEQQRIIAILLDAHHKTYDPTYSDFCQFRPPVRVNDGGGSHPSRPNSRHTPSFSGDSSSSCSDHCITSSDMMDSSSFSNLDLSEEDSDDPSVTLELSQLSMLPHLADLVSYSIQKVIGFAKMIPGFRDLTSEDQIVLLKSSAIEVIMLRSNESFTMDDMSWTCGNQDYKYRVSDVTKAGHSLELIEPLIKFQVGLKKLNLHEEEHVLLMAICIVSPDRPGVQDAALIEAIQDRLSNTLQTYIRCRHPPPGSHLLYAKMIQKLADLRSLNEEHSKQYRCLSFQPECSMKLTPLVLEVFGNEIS
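Compounds are added to VDR with labelled SRC2-3 coactivator peptide and held 2 h at room temperature. Inhibition of the VDR–peptide interaction is then read as a change in fluorescence polarization.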
USP1 inh: inhibitors of human USP1/UAF1 deubiquitinase | O94782 | recombinant USP1/UAF1, Ub-Rhodamine cleavage fluorescence | Potency, µM (series often up to 57.1 µM), hits mostly inhibitors | hit rate 0.23% among 390,000; further: nearly all actives have a fitted effect of over 60% in size
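USP1/UAF1 complex at 1 nM was preincubated with compound for 15 min at room temperature, then Ub-Rho substrate (150nM final) was added. Fluorescence (480/540 nm) was read kinetically, 6 reads every 60 seconds.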
USP2a inh: blocks human ubiquitin-specific protease USP2a; Potency, µM (doses to about 38.3 µM), actives largely listed as inhibitors; USP2 core, Ub-CHOP2 coupled fluorogenic reporter, 485/531; hit rate 0.01% among 330,000; O75604; AID 463254
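USP2 core (10nM final) preincubated 30min RT with compound in 20mM Tris-HCl pH 8.0, 2mM CaCl2, 2mM beta-mercaptoethanol, 0.05% CHAPS; 25nM Ub-CHOP2 plus 25nM reporter substrate added, fluorescence (Ex485/Em531) read after 60min.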
Coupling enz: coupling enzyme interference in Giardia aldolase counter-screen. coupling enzyme system counterscreen, AmpLite Red fluorescence. activity change, negative = inhibition, % at 58.2 µM, hits read low. hit rate 0.67% among 290,000; in the data active means activity change below about -30%
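Final compound at 57.5 uM, incubated 10 min at RT with coupling enzyme reagent (glyceraldehyde-3-phosphate), then 20 min with substrate and AmpLite Red detection. Fluorescence read at 525/598 nm; tests interference with the coupling assay, not aldolase inhibition.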
GALK inh: inhibitors of human galactokinase. Potency, µM (series often up to 57.5 µM), hits mostly inhibitors. hit rate 0.007% among 270,000. Purified GALK, Kinase-Glo residual ATP luminescence
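Compounds were pin-transferred into ATP buffer (35 uM final), then GALK plus galactose (5 nM, 100 uM final) was added. After 1 h at room temperature, Kinase-Glo Plus was added and luminescence read after 10 min.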
PLK1 PBD inh: PLK1 (human) polo-box domain binding inhibition; P53350; Plk1 PBD binding of FITC phosphopeptide, fluorescence polarization; Potency, µM, most hits filed as inhibitors; hit rate 2.8% among 360,000; further: series mostly up to about 57 µM; nearly all actives have a fitted effect of over 65% in size
Hits are given with their value; i = inactive; ? = inconclusive; nt = not tested or not shown; ! = a repeat was not active. Hits are enriched below; roughly 3.2% of the tested compounds scored in any of these assays. Unless noted, the call rests on the fitted dose curve; in most records, active means well fitted curve in the direction sought with a large enough effect; inconclusive means small, poorly fitted or top-dose-only effect, or another doubt; inactive means no such curve, though single readings can be large; an effect the other way counts as inactive or inconclusive.

SMILES	VDR inh	USP1 inh	USP2a inh	Coupling enz	GALK inh	PLK1 PBD inh
Cc1ccc(OCC(=O)Nc2ccc(S(=O)(=O)Nc3cc(C)nc(C)n3)cc2)c(Br)c1	i	i	nt	nt	nt	nt
c1cc2c(cc1-c1csc(NNC3=NCCCCC3)n1)OCCO2	?	i	i	i	i	19µM
CNC(=S)N(Cc1cccs1)Cc1cc2ccc(OC)cc2[nH]c1=O	i	i	i	i	i	i
CCCCn1c(SCC(=O)Nc2ccc3c(c2)CCC3)nc2ccccc2c1=O	i	i	i	i	i	30µM
CC(C)(C)C(=O)/C=c1\s/c(=C\c2ccc(-c3ccc([N+](=O)[O-])cc3)o2)c(=O)n1CC(=O)NC(N)=O	i	7.9µM	?	i	i	i
CC(Sc1nnc(-c2cccs2)n1-c1ccccc1)C(=O)NCc1ccc2c(c1)OCO2 (stereo unspecified)	i	i	i	i	i	i
CC(=O)C(Sc1ccc2nnc(-c3ccc(C)cc3)n2n1)C(C)=O	i	i	i	i	i	i
O=C(CCc1nnc(CCC2CCCCC2)o1)NCc1ccon1	i	i	i	i	i	i
O=C(c1nn2c(C(F)(F)F)cc(-c3ccccc3)nc2c1Cl)N1CCOCC1	i	i	i	i	i	i
C=C[C@]1(C)C=C2CCC3[C@](C)(CCC[C@@]3(C)C(=O)O)C2CC1 (stereo partly specified)	i	i	i	nt	nt	23.8µM
CN(Cc1ccccc1)C(=S)NC(=O)C1CCCCC1	i	i	i	i	i	i
CCCCc1c(C(=O)O)cc(OC)cc1C(=O)O	i	i	i	i	i	i
Cn1c(NCCN(CCO)CCCc2ccc([N+](=O)[O-])cc2)cc(=O)n(C)c1=O	50.1µM!	i	nt	nt	nt	i
O=C(NCCc1ccccc1)c1ccc2c(c1)N(Cc1ccc(F)cc1)C(=O)c1ccccc1S2	i	i	nt	nt	nt	nt
Cc1cccc(CNc2ncnc3ccc(-c4ccoc4)cc23)c1	20µM!	nt	i	i	nt	nt
CCOC(=O)C(C(=O)OCC)C(C(=O)OCC)N1CCOCC1 (stereo unspecified)	39.8µM	i	i	i	i	23.8µM
CCOc1ccc(CCNC(=O)CSc2nnnn2-c2ccc(C)cc2C)cc1OCC	i	i	nt	nt	nt	nt
CCOC(=O)c1ccc(NC(=O)CSc2nc(SC)ns2)cc1	i	i	nt	i	i	i
CCCCCCCC1=CC2=C(Cl)C(=O)C(C)(OC(C)=O)C(=O)C2=CN1C (stereo unspecified)	71µM	nt	nt	i	nt	nt
COc1cc2c(C#N)c(N3CCCCC3)nc(N)c2c(N)n1	i	?	i	-52	i	i
C=C(C)[C@@H]1CCC2(C(=O)O)CC[C@]3(C)[C@H](CC[C@@H]4[C@@]5(C)CCC(=O)C(C)(C)[C@@H]5CC[C@]43C)[C@@H]12 (stereo partly specified)	i	i	i	i	nt	13.4µM
Cc1cc(/C=C\c2ccccc2)nc2ccccc12	i	i	i	i	i	i
Cn1nc(-c2ccccc2)c2nc3ccccc3nc21	i	?	i	i	i	21.2µM
CC(C)n1nnnc1SCC(=O)Nc1ccc2c(c1)OCCO2	nt	nt	i	i	i	nt
C=C/C(C)=C/CC1C(=C)CCC2C(C)(C(=O)O)CCCC12C (stereo unspecified)	i	i	i	i	i	18.9µM
SMILES	VDR inh	USP1 inh	USP2a inh	Coupling enz	GALK inh	PLK1 PBD inh
Cc1ccc(NC(=S)NNC(=S)Nc2ccc(C)cc2C)cc1	45µM	i	i	i	i	11µM
Cc1cc2oc(C(=O)Nc3ccc(S(=O)(=O)N4CCCCCC4)cc3)cc(=O)c2cc1C	i	i	nt	nt	nt	nt
COc1ccc(S(=O)(=O)N2CCN(Cc3ccccc3OC)CC2)cc1	nt	i	nt	nt	nt	i
O=C(O)c1cccc(NN=C2c3ccccc3-c3ccccc32)c1	i	i	i	i	i	?
CCCCCCCCCCCCCCOc1ccc(C(=O)O)o1	11µM	nt	nt	i	nt	nt
CC(=O)c1cc(-c2ccccc2)n(CCC(=O)Nc2ccc(C)cc2C)c1C	i	i	nt	nt	nt	nt
CCOc1ccccc1/C=N/NC(=O)c1cccc(S(=O)(=O)N(CC)CC)c1	i	i	i	-38	i	i
Fc1ccc(-c2ccnc(=S)[nH]2)cc1	?	i	i	i	i	9.47µM
O=C1CSc2ccccc2N1	i	?	nt	nt	nt	i
